Data on 15 sequences can be found in the OligoGym collection.
Note: reference of the scale not given here.

One test addresses PROC. Put plainly: pooled miR-30 sensor sort-seq; sequence = guide strand. The conditions noted are these: shRNA.
The sequence TTCTCAGACACCATGTTGCTCA showed a sensor-assay potency score (higher = more potent) of 0.141.

For the sequence ATTGAGGAAGCTCACCTCGCGC, the sensor-assay potency score (higher = more potent) is -1.35.

In the case of TTGTCGGTGGTGCTCTTGCTGT, the sensor-assay potency score (higher = more potent) was -1.32.

For TTTGGTGTAAACGCCGTAGTTG, the sensor-assay potency score (higher = more potent) is -0.456.

Take TGACTTTGGTGTAAACGCCGTA: the sensor-assay potency score (higher = more potent) was -0.165.

For TCGCTGCTGGAGAACACTGAGT, the sensor-assay potency score (higher = more potent) is -1.33.

Regarding AAGTTGAGGACGAAGGTGCGGT, the sensor-assay potency score (higher = more potent) is -0.189.

Consider ATGTTGCTCATGACCTCGCTGC, for which the sensor-assay potency score (higher = more potent) is -0.588.

In turn, TCATTGTCGGTGGTGCTCTTGC displayed a sensor-assay potency score (higher = more potent) of -0.681.

With TTGGTGTAAACGCCGTAGTTGT, the sensor-assay potency score (higher = more potent) is -1.16.

Sequence TTTGCGGATCCGCAGCACCTGG gave a sensor-assay potency score (higher = more potent) of -1.65.

Regarding TTGCTCATGACCTCGCTGCACT, the sensor-assay potency score (higher = more potent) is -0.963.

For a further test, the target named is PRODH2. Described as above. The conditions noted are these: shRNA.
In turn, AAACGCTGTAGTGTTATTGAAT returned a sensor-assay potency score (higher = more potent) of -0.964.

Regarding TAACAGGTCCGGAGCATCCTGG, the sensor-assay potency score (higher = more potent) was -1.03.

TTAAAATTGGAAACGCTGTAGT gave a sensor-assay potency score (higher = more potent) of 0.00998.
